The source of these data is PubChem BioAssay (Tox21).

The assay addresses KiSS-1 receptor (Homo sapiens) (UniProt Q969F8). Put plainly: Human kisspeptin (KISS1R) small molecule agonists, calcium flux assay in KISS1R-HEK293 cells (AID 1920064). In outline: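 Kinetic calcium assay, 1 s sampling over 3 min at Ex/Em 480/540, in HEK293 cells engineered with human KISS1R; compounds delivered in DMSO after 1 h dye loading.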
On the technique in general: A change in cytosolic calcium serves as a functional read-out for many receptors and channels.

“And” between values parts separate entries of the source, which are not always exact repeats. Equal values may be shown once. The source made the active and inactive calls. Entries that show only a call come without a potency. Calls follow the shape of the dose curve; as a rule, active = well fitted activation curve with a large enough effect in the repeat runs; inconclusive = weak or mixed curves; inactive = flat fitted curve, though single readings scatter.
Potency is read from the fitted curve at half-maximal effect.

Chain of KiSS-1 receptor (Homo sapiens) (Q969F8 whole entry, looked up): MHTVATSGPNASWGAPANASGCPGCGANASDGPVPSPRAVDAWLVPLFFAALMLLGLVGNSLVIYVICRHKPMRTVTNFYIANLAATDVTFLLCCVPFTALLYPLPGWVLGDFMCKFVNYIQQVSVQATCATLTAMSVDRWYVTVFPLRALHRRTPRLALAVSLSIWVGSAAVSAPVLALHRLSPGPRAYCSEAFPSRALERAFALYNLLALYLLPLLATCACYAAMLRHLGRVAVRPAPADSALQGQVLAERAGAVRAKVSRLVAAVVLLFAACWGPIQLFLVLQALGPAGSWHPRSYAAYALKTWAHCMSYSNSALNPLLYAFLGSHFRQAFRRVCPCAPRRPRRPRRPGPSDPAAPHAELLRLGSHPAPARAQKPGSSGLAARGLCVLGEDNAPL

Turning to `O=C1OCCO1`, the Potency result is “inactive”.
For `COC(=O)c1cc(S(N)(=O)=O)ccc1OC` the value was “inactive”; for `CC(C(=O)O)c1cccc(C(=O)c2ccccc2)c1` (centres undefined), “inactive”; for `C[C@]12CCC(=O)C=C1CC[C@@H]1[C@@H]2[C@@H](O)C[C@@]2(C)[C@H]1CC[C@]2(O)C(=O)CO`, “inactive”.
For `Cc1cccnc1` the value was “inactive”; for `CCCCc1ncc(/C=C(\Cc2cccs2)C(=O)O)n1Cc1ccc(C(=O)O)cc1`, “inactive”.
For `CC[C@H](C)[C@H](N)C(=O)O` the value was “inactive”.
Take `CC(=O)c1ccc(O)c(C(N)=O)c1`: the Potency result is “inactive”.
With `CCCCCCCCCCCCOCC1CO1` (centres undefined) the entry was “inactive”; with `O=C1c2ccccc2CCc2ccccc21`, “inactive”.
With `C=C(c1ccc(C(=O)O)cc1)c1cc2c(cc1C)C(C)(C)CCC2(C)C` the entry was “inactive”; with `O=C1OC2(c3cc(Br)c(O)c(Br)c3Oc3c2cc(Br)c(O)c3Br)c2c(Cl)c(Cl)c(Cl)c(Cl)c21`, 55 µM (active) and 33.4 µM (active); with `CCCC(C)C(O)CC` (centres undefined), “inactive”.
For `CC1(C)C(=O)N(Br)C(=O)N1Cl` the value was “inactive”.
In the case of `CN(C)c1ccc(C(=C2C=CC(=[N+](C)C)C=C2)c2ccc(N(C)C)cc2)cc1`, the Potency entry is “inactive”.
For `Cc1ccc(S(=O)(=O)NC(=O)NC2CCCCCCC2)cc1` the value was “inactive”.
With `O=C(O)c1cc(=O)[nH]c(=O)[nH]1` the entry was “inactive”.
With `O=[N+]([O-])c1ccc(F)cc1F` the entry was “inactive”; with `C[N+](C)(CCOc1ccccc1)Cc1cccs1`, “inactive”; with `O=S(=O)(O)CCN1CCN(CCO)CC1`, “inactive”.
In the case of `C=CC(=O)CC`, the Potency entry was “inactive”.
For `O=C1NCCN1CCO` the value was “inactive”; for `C=C(C)C(=O)OCCC(C)OC(=O)C(=C)C` (centres undefined), “inactive”; for `CC(C)(C)C(=O)C1C(=O)c2ccccc2C1=O`, “inactive”.
For `OCC1CCC(CO)CC1` (centres undefined) the value was “inactive”; for `CCCC(=O)Nc1ccc(O)c(C(C)=O)c1`, “inactive”.
For `CN1N=C(C(N)=O)CCC1=O` the value was “inactive”; for `C=CCOc1cc(Cl)ccc1C(=O)NCCN(CC)CC`, “inactive”.
Regarding `COc1ccc(N=[N+]([O-])c2ccc(OC)cc2)cc1`, the Potency result is “inactive”.
With `CC1=CC(C)C(C=O)CC1` (centres undefined), the Potency result was “inactive”.
For `COc1cc(C=O)ccc1OC(=O)C(C)C` the value was “inactive”; for `CCCCC1CCC(=O)O1` (centres undefined), “inactive”; for `CC(C)OC(=O)CCCCC(=O)OC(C)C`, “inactive”.
`O=C(O)c1cc(N=Nc2ccc(S(=O)(=O)Nc3ccccn3)cc2)ccc1O`: the Potency entry was “inactive”.
With `Cc1cnccn1` the entry was “inactive”; with `Nc1ccc(S(=O)(=O)Nc2ccc(Cl)nn2)cc1`, “inactive”; with `c1ccc(CSCc2ccccc2)cc1`, “inactive”.
With `Cc1cccc(C)c1NC(=O)CC12CCCN1CCC2` the entry was “inactive”; with `O=C1CCC(=O)O1`, “inactive”; with `COS(=O)(=O)O`, “inactive”.
With `Cc1cc(N)no1` the entry was “inactive”; with `O=c1[nH]c2ccc(Cl)cc2o1`, “inactive”.
As for `Nc1cc(-c2ccncc2)c[nH]c1=O`, the Potency result is “inactive”.
For `C/C=C/C(=O)CCCC` the value was “inactive”.
